The panel holds about 79,000 compounds, 15% with a hit somewhere; the sample as a whole holds those more often. No stated cut-off is given here; in the data, active means growth inhibition above about 70%; inactive means the rest.
Key:
[1] = NCI Yeast Anticancer Drug Screen. Data for the rad50 strain (AID 155);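 further: 0% = growth of vehicle-only cultures of the same strain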; conditions: S. cerevisiae rad50 strain growth inhibition; at 50.0 µM; stronger effect = higher value
Outline: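 A DNA repair-deficient yeast mutant serves as the test organism; compound-induced growth inhibition is calculated against vehicle-treated cells.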

[2] = NCI Yeast Anticancer Drug Screen. Data for the mec2-1 strain (AID 157); conditions: S. cerevisiae mec2-1 strain, at 50.0 µM, stronger effect = higher value
Outline: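 mec2-1 yeast strain, carrying an alteration in DNA damage repair or cell cycle control, was exposed to compounds; growth inhibition was measured relative to vehicle-treated controls.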

[3] = NCI Yeast Anticancer Drug Screen. Data for the sgs1 mgt1 strain (AID 161);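 further: 0% = growth of cultures given vehicle only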; conditions: S. cerevisiae sgs1 mgt1 strain, at 50.0 µM, stronger effect = higher value
Outline: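 This yeast growth screen uses a strain with defined DNA-repair lesions; compound-treated growth is compared with vehicle-treated growth.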

[4] = NCI Yeast Anticancer Drug Screen. Data for the cln2 rad14 strain (AID 165);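 further: 0% = growth equal to vehicle treated cultures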; conditions: S. cerevisiae cln2 rad14 strain, at 50.0 µM, stronger effect = higher value
Outline: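 Yeast carrying cln2 and rad14 alterations (cell cycle control and DNA damage repair) were exposed to compounds. Growth inhibition was measured against vehicle-treated controls.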

[5] = NCI Yeast Anticancer Drug Screen. Data for the bub3 strain (AID 167); conditions: S. cerevisiae bub3 mutant strain, at 50.0 µM, stronger effect = higher value
Outline: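 Inhibition values come from growth of compound-treated mutant yeast normalised to vehicle-treated controls.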

[6] = NCI Yeast Anticancer Drug Screen. Data for the mlh1 rad18 strain (AID 175); conditions: S. cerevisiae mlh1 rad18 strain growth inhibition; at 50.0 µM; stronger effect = higher value
Outline: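 Growth inhibition of the yeast strain was measured after compound exposure and expressed relative to vehicle-treated controls. The strain carries defined defects in DNA damage repair.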

Measured: growth inhibition

COC(=O)c1ccccc1N(C)C(=O)c1cc(OC)c(OC)c(OC)c1
inactive: [1] -27.4% | [2] -37% | [3] -5.75% | [4] -11.1% | [5] -19.4% | [6] -8.85%

CN/C=C(/OCc1ccccc1)c1ccc(O)c(O)c1
inactive: [1] 2.2% | [2] 0.9% | [3] 3.05% | [4] -6% | [5] -19.7% | [6] 19.2%

CCC(CO)Nc1nc2c(Cl)cc(Cl)cc2c2ccccc12 (configuration not stated)
inactive: [1] 11.1% | [2] 1.55% | [3] 18.4% | [4] -12.3% | [5] 12% | [6] 41.2%

COC(=O)c1nc(=S)[nH]c(C(=O)OC)c1C(=O)c1ccc(OC)cc1
inactive: [1] -31.9% | [2] -17.6% | [3] -10.2% | [4] -7.9% | [5] -30.4% | [6] 1.2%

C[N+](C)(C)CCC(=O)N1C/C(=C\c2ccccc2)C(=O)/C(=C/c2ccccc2)C1
inactive: [1] -35.6% | [2] -15.2% | [3] -34.1% | [4] 8.75% | [5] -15.7% | [6] -34.8%

O=C1CCN(C(=O)C2=CC(=O)OC2)C1
inactive: [1] -15.2% | [2] -1.8% | [3] -5.1% | [4] -33.6% | [5] 5.15% | [6] -2.2%

O=C(O)Cc1ccccc1-c1ccccc1
inactive: [1] -22.2% | [2] -8.15% | [3] -19.2% | [4] 22.4% | [5] -6.2% | [6] -43.2%

O=C(O)CCc1coc2ccc(O)cc12
inactive: [1] -0.45% | [2] 10.1% | [3] 8.4% | [4] -20.6% | [5] -6.1% | [6] 14.2%

CC(=O)c1cccc(OC(=O)c2ccccc2)c1
inactive: [1] 23.5% | [2] 8.3% | [3] 35% | [4] 10.7% | [5] 45.1% | [6] 30.8%

CC1=CC(=O)/C(=C/n2c(=S)[nH]c3ccc([N+](=O)[O-])cc32)C(=O)O1
inactive: [1] 2.1% | [2] -44.7% | [3] -9.5% | [4] 6.85% | [5] 6.6% | [6] -46.3%

COC(=O)c1sc2ccccc2c1C
inactive: [1] -12.4% | [2] -3.6% | [3] -7.05% | [4] -54.9% | [5] -17.8% | [6] 10.7%

O=C1CSC(=S)N1N1C(=O)CSC1=S
inactive: [1] -24.8% | [2] -7.8% | [3] -21.5% | [4] -12.3% | [5] 5.55% | [6] -12.4%

CCOCC/C(C(=O)O)=C(\CC)C(=O)O
inactive: [1] 9.15% | [2] 2.55% | [3] 0% | [4] 8.7% | [5] -22.8% | [6] 9.05%

CCN(CC)CC(O)c1cccc2cccnc12 (configuration not stated)
inactive: [1] 67.7% | [2] -11.4% | [3] 17.4% | [4] 8.8% | [5] 5.2% | [6] 30.2%

CCN(CC)CCO/N=C1\CC(c2ccc(OC)c(OC)c2)Oc2ccccc21 (configuration not stated)
inactive: [1] 3.8% | [2] 13.7% | [3] 2.65% | [4] 26.6% | [5] -9.85% | [6] 9.8%

Cc1cc(C)n2nc3c4ccsc4ncc3c2n1
inactive: [1] -5.2% | [2] -5.45% | [3] -15.9% | [4] 2.45% | [5] 0.1% | [6] -6.8%

COC(=O)/C(N=Nc1cccc(C)c1)=C(\C)O
inactive: [1] 8.65% | [2] 5.65% | [3] 5.3% | [4] 19.9% | [5] 9.8% | [6] -2.7%

O=c1oc2ccccc2c(=O)n1O
inactive: [1] 65.8% | [2] 10.3% | [3] 10.1% | [4] 9.4% | [5] 30.1% | [6] 43.1%

COC(=O)c1ccccc1Cl
inactive: [1] -11.2% | [2] 4% | [3] 9.05% | [4] -14.3% | [5] 6.65% | [6] 26.1%

CCCCC(O)(c1ccccc1)c1ccccc1CN(C)C (configuration not stated)
inactive: [1] 1.7% | [2] -3% | [3] -0.65% | [4] 6.15% | [5] -2.05% | [6] -4.8%

CCOc1ccc(CC(=O)Nc2cc([N+](=O)[O-])ccc2NCCN(CC)CC)cc1
inactive: [1] -18.2% | [2] -10.4% | [3] -8.6% | [4] -53.8% | [5] 0.2% | [6] -3.85%

N#CCCOC1C(OCCC#N)C(OCCC#N)C(OCCC#N)C(OCCC#N)C1OCCC#N (configuration not stated)
inactive: [1] -14.2% | [2] -23.1% | [3] 8% | [4] 17.7% | [5] 28.2% | [6] 16.1%

COc1ccc(OC)c(NC(=O)Nc2ccc(I)cc2)c1
inactive: [1] 46.8% | [2] 42% | [3] 33.9% | [4] 15.1% | [5] 52.9% | [6] 56%

O=C(C(=NC12CC3CC(CC(C3)C1)C2)NNc1ccc([N+](=O)[O-])cc1[N+](=O)[O-])C(Br)C(=O)c1ccccc1 (configuration not stated)
inactive: [1] 47.2% | [2] 45.9% | [3] 56.2% | [4] 3.25% | [5] 51.5% | [6] 39.9%

O=C1/C(=C/c2ccccc2)SC(=S)N1C1c2ccccc2Oc2ccccc21
inactive: [1] 35.4% | [2] 14.6% | [3] 53.8% | [4] 38.8% | [5] 5.25% | [6] 30.1%

CC(=O)c1c(O)cccc1O
inactive: [1] -11.8% | [2] -13.8% | [3] -1.75% | [4] 8.7% | [5] 8.7% | [6] -3.75%

O=C(O)/C=C/C=C/c1ccccc1
inactive: [1] 8.9% | [2] 8.95% | [3] 49.9% | [4] -2.7% | [5] 16.4% | [6] 32.8%

Cc1ccc(C(=O)OCc2ccccc2CN2CCCCC2)cc1
inactive: [1] 1.6% | [2] -8.35% | [3] -22.6% | [4] -19.7% | [5] 3.6% | [6] 2.1%

CN(C)CCNc1ncnc2nc(-c3ccc4ccccc4c3)[nH]c12
inactive: [1] -11% | [2] -20.9% | [3] 7.8% | [4] 11.6% | [5] 3.05% | [6] -18.6%

CC(C)/C=C(/CC(C)C)C(CCC(=O)Nc1ccccc1)C(=O)Nc1ccccc1 (configuration not stated)
inactive: [1] 7.9% | [2] 27.7% | [3] 4.1% | [4] 10% | [5] 1.8% | [6] 35.2%

Nc1ncc2c(ncn2CC(O)CO)n1 (configuration not stated)
inactive: [1] -24.6% | [2] -2.5% | [3] -1.55% | [4] 4.65% | [5] -3% | [6] -3.25%

[N-]=[N+]=Nc1ccnc2c(C(F)(F)F)cccc12
inactive: [1] -19.9% | [2] -18.1% | [3] -8% | [4] -60.2% | [5] -14.3% | [6] -2.45%

O=C(O)CSc1ccc2c3c(cccc13)C(=O)c1ccccc1-2
inactive: [1] -9.9% | [2] 27.4% | [3] 7.95% | [4] 26% | [5] 56.8% | [6] 3.1%

OCCCc1ccccc1
inactive: [1] -0.1% | [2] -1.65% | [3] -2.55% | [4] -13.2% | [5] 3.25% | [6] -3.7%

O=C1C=CC(=O)N1n1c(-c2ccccc2)n[nH]c1=O
inactive: [1] 4.05% | [2] -15.6% | [3] -16.9% | [4] -2.8% | [5] -8% | [6] -53.6%

S=C(Cc1ccccc1)Nc1ccccc1
inactive: [1] 12.1% | [2] -18.5% | [3] 14.1% | [4] -22.9% | [5] -25.4% | [6] 3.3%

N#CC(c1ccccc1)C1CCCCC1 (configuration not stated)
inactive: [1] -8.65% | [2] -20% | [3] -4.95% | [4] -4.3% | [5] 6.1% | [6] 20.4%

c1ccc(CSc2nn[nH]n2)cc1
inactive: [1] -5.3% | [2] -8.1% | [3] -0.8% | [4] -9.65% | [5] -2.45% | [6] -4.95%

Cc1cc2c3ccccc3n(C)c2c2c1C(=O)C=CC2=O
inactive: [1] 6.5% | [2] 20.4% | [3] 20.9% | [4] 3.1% | [5] -7.35% | [6] 55.8%

Nc1nc(N)c2cc(S(=O)(=O)c3ccccc3)ccc2n1
inactive: [1] 26.1% | [2] 8.7% | [3] -8.9% | [4] -4.55% | [5] -26.1% | [6] -40.5%

C/C=C(/C(=O)NC(N)=O)C(C)C
inactive: [1] -3.65% | [2] 3.15% | [3] -20.1% | [4] -48.3% | [5] -2.55% | [6] -2.85%

CC[N+](C)(CC)CC(O)C[N+]1(C)CC2CCCCC2C1 (configuration not stated)
inactive: [1] 13.1% | [2] -1.7% | [3] 6.2% | [4] -10.2% | [5] -4.65% | [6] 4.1%
